# Paper PMC5540273 (PLoS ONE, 2017)
# System: T1, PIK4CB
# T1 construct: gene PI4KB
# Conditions: concentration: 1 μM,replicates: in singlicate; n = 1
# 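Also: KINOMEscan kinase panel screen.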
row,Compound,%Inh
1,CSc1nccc(-c2c(-c3ccc(F)cc3)ncn2CCCN2CCOCC2)n1.Cl [SB-217146],5%
2,Cc1ccc(C(=O)Nc2ccc(Oc3ccc4nc(NC(=O)C5CC5)cn4c3)c(F)c2)c(=O)n1-c1ccccc1,0%
3,CC(C)S(=O)(=O)N1CCN(Cc2ccc3c(c2)nc(NC(=O)c2ccsc2)n3C[C@H](O)c2ccccc2)CC1 [GW635815],0%
4,CC(=O)Nc1nc2cnc(Nc3cc(NC(=O)c4cccc(CC(C)(C)C#N)c4)ccc3C)nc2s1,27%
5,Cn1ccc2ncnc(Oc3ccc(NC(=O)Nc4cccc(C(F)(F)F)c4)c(Cl)c3)c21,0%
6,O=C(Nc1n[nH]c2cc(-c3ccco3)ccc12)C1CC1 [SB-737447],18%
7,COc1cccc(OC)c1C(=O)Nc1cccc(-c2nn3ccccc3c2-c2ccnc(Nc3cccc(F)c3)n2)c1 [GSK361065],0%
8,CC(C)c1nc(-c2cccc(NS(=O)(=O)c3ccccc3)c2)c(-c2ccnc(Nc3ccc4c(c3)CN(C)CC4)n2)s1 [GSK1649598],33%
9,Cn1ccc2ncnc(Oc3ccc(NC(=O)Nc4cncc(C(F)(F)F)c4)c(Cl)c3)c21,0%
10,FC(F)(F)c1cc(Br)cc(Nc2nccc(-c3cnn4ncccc34)n2)c1 [GW810578],30%
11,CN(c1ccc2c(c1)nc(NCc1ccc(F)cc1)n2C)c1ccnc(Nc2ccc(CS(C)(=O)=O)cc2)n1.Cl [GW813244],0%
12,Cc1ccn2nc(-c3ccc(F)cc3)c(-c3ccncc3)c2c1.Cl [GW457859],0%
13,OCCn1cc(-c2cnc3nnn(Cc4ccc5ncccc5c4)c3n2)cn1,0%
14,COc1cc2ncn(-c3cc(OCC4CCCCC4)c(C(N)=O)s3)c2cc1OC [GSK204559],0%
15,CCn1c(-c2nonc2N)nc2cncc(Br)c21 [SB-738004],5%
16,CC(=O)c1c(-c2ccncc2)[nH]c(-c2ccncc2)c1C [GW493036],0%
17,CCOC(=O)N1CCC(n2cnc(-c3ccc(F)cc3)c2-c2ccnc(N)n2)CC1 [SB-219952],59%
18,O=C(NOCC1CC1)c1cc(Br)c(F)c(F)c1Nc1ccc(I)cc1Cl,0%
19,CCn1c(-c2nonc2N)nc2cncc(CNC3CCNCC3)c21.Cl [SB-747651],15%

row,Compound,%Inh
1,Cc1nnc(-c2ccc3occ(-c4ccc(S(C)=O)cc4)c3n2)o1 (centres unmarked),0%
2,CCCC(=O)Nc1n[nH]c2ncccc12 [SB-601436],12%
3,O=C(Nc1cccc(Oc2ccc3nccn3n2)c1)Nc1cccc(C(F)(F)F)c1,0%
4,C[C@@H]1CCN(C(=O)N2CCCC2)C[C@@H]1N(C)c1ncnc2[nH]ccc12,7%
5,c1ccc(Oc2ccc(Nc3ccnc4ccc(-c5ccccn5)cc34)cc2)cc1 [GW407034],0%
6,O=c1[nH]cc(-c2ccc(O)cc2)c2sc(-c3ccncc3)cc12 [GSK1033723],0%
7,CS(=O)(=O)Nc1ccc(-c2ccnc3[nH]ccc23)cc1 [GSK993273],10%
8,Cc1n[nH]c2cc(Nc3ccnc(Nc4cccc(CN5CCOCC5)c4)n3)ccc12 [GW682569],81%
9,O=C(Nc1ccc(Oc2ccc3nc(NC(=O)C4CC4)cn3n2)c(F)c1)c1cccn(-c2ccccc2)c1=O,0%
10,C[C@@H]1CNc2c(sc3ccc4nc(-c5ccc(O)cc5)ccc4c23)C(=O)N1,0%
11,C[C@@H]1CNc2c(sc3ccc4nc(-c5ccncc5)ccc4c23)C(=O)N1,0%
12,Cn1cc(-c2cccc3c(N)c(C(N)=O)nnc23)cn1,16%
13,C[C@@H](Oc1cc(-n2cnc3cc(-c4cnn(C)c4)ccc32)sc1C(N)=O)c1ccccc1Cl [GSK580432],0%
14,COC(=O)c1cccc(NC(=O)NC2CCN(c3ccnc(Nc4cc(OC)c(OC)c(OC)c4)n3)C2)c1 (centres unmarked) [GSK1379767],47%
15,CN1CCN(CCCNc2nccc(-c3c(-c4ccc(F)cc4)nn4cc(C(N)=O)ccc34)n2)CC1 [GW622475],0%
16,NC(=O)c1ccc(-c2cc3ncnc(SCC(=O)O)c3s2)cc1,0%
17,C[C@@H](Oc1cc(-n2cnc3ccc(-c4ccncc4)cc32)sc1C(N)=O)c1ccccc1Cl [GSK483724],79%
18,CCNCC(Cc1ccccc1)NC(=O)c1cc(Br)c(-c2ccnc3[nH]ccc23)s1.Cl.Cl (centres unmarked) [GSK1383280],12%

# System: PIKFYVE
# Conditions: concentration: 1 μM,replicates: in singlicate; n = 1
row,Compound,%Inh
1,CSc1nccc(-c2c(-c3ccc(F)cc3)ncn2CCCN2CCOCC2)n1.Cl [SB-217146],14%
2,Cc1ccc(C(=O)Nc2ccc(Oc3ccc4nc(NC(=O)C5CC5)cn4c3)c(F)c2)c(=O)n1-c1ccccc1,14%
3,CC(C)S(=O)(=O)N1CCN(Cc2ccc3c(c2)nc(NC(=O)c2ccsc2)n3C[C@H](O)c2ccccc2)CC1 [GW635815],0%
4,CC(=O)Nc1nc2cnc(Nc3cc(NC(=O)c4cccc(CC(C)(C)C#N)c4)ccc3C)nc2s1,0%
5,Cn1ccc2ncnc(Oc3ccc(NC(=O)Nc4cccc(C(F)(F)F)c4)c(Cl)c3)c21,29%
6,O=C(Nc1n[nH]c2cc(-c3ccco3)ccc12)C1CC1 [SB-737447],1%
7,COc1cccc(OC)c1C(=O)Nc1cccc(-c2nn3ccccc3c2-c2ccnc(Nc3cccc(F)c3)n2)c1 [GSK361065],42%
8,CC(C)c1nc(-c2cccc(NS(=O)(=O)c3ccccc3)c2)c(-c2ccnc(Nc3ccc4c(c3)CN(C)CC4)n2)s1 [GSK1649598],56%
9,Cn1ccc2ncnc(Oc3ccc(NC(=O)Nc4cncc(C(F)(F)F)c4)c(Cl)c3)c21,0%
10,FC(F)(F)c1cc(Br)cc(Nc2nccc(-c3cnn4ncccc34)n2)c1 [GW810578],10%
11,CN(c1ccc2c(c1)nc(NCc1ccc(F)cc1)n2C)c1ccnc(Nc2ccc(CS(C)(=O)=O)cc2)n1.Cl [GW813244],0%
12,Cc1ccn2nc(-c3ccc(F)cc3)c(-c3ccncc3)c2c1.Cl [GW457859],54%
13,OCCn1cc(-c2cnc3nnn(Cc4ccc5ncccc5c4)c3n2)cn1,40%
14,COc1cc2ncn(-c3cc(OCC4CCCCC4)c(C(N)=O)s3)c2cc1OC [GSK204559],0%
15,CCn1c(-c2nonc2N)nc2cncc(Br)c21 [SB-738004],39%
16,CC(=O)c1c(-c2ccncc2)[nH]c(-c2ccncc2)c1C [GW493036],26%
17,CCOC(=O)N1CCC(n2cnc(-c3ccc(F)cc3)c2-c2ccnc(N)n2)CC1 [SB-219952],37%
18,O=C(NOCC1CC1)c1cc(Br)c(F)c(F)c1Nc1ccc(I)cc1Cl,41%
19,CCn1c(-c2nonc2N)nc2cncc(CNC3CCNCC3)c21.Cl [SB-747651],0%

row,Compound,%Inh
1,Cc1nnc(-c2ccc3occ(-c4ccc(S(C)=O)cc4)c3n2)o1 (centres unmarked),0%
2,CCCC(=O)Nc1n[nH]c2ncccc12 [SB-601436],0%
3,O=C(Nc1cccc(Oc2ccc3nccn3n2)c1)Nc1cccc(C(F)(F)F)c1,0%
4,C[C@@H]1CCN(C(=O)N2CCCC2)C[C@@H]1N(C)c1ncnc2[nH]ccc12,3%
5,c1ccc(Oc2ccc(Nc3ccnc4ccc(-c5ccccn5)cc34)cc2)cc1 [GW407034],0%
6,O=c1[nH]cc(-c2ccc(O)cc2)c2sc(-c3ccncc3)cc12 [GSK1033723],0%
7,CS(=O)(=O)Nc1ccc(-c2ccnc3[nH]ccc23)cc1 [GSK993273],0%
8,Cc1n[nH]c2cc(Nc3ccnc(Nc4cccc(CN5CCOCC5)c4)n3)ccc12 [GW682569],23%
9,O=C(Nc1ccc(Oc2ccc3nc(NC(=O)C4CC4)cn3n2)c(F)c1)c1cccn(-c2ccccc2)c1=O,4%
10,C[C@@H]1CNc2c(sc3ccc4nc(-c5ccc(O)cc5)ccc4c23)C(=O)N1,18%
11,C[C@@H]1CNc2c(sc3ccc4nc(-c5ccncc5)ccc4c23)C(=O)N1,52%
12,Cn1cc(-c2cccc3c(N)c(C(N)=O)nnc23)cn1,0%
13,C[C@@H](Oc1cc(-n2cnc3cc(-c4cnn(C)c4)ccc32)sc1C(N)=O)c1ccccc1Cl [GSK580432],61%
14,COC(=O)c1cccc(NC(=O)NC2CCN(c3ccnc(Nc4cc(OC)c(OC)c(OC)c4)n3)C2)c1 (centres unmarked) [GSK1379767],28%
15,CN1CCN(CCCNc2nccc(-c3c(-c4ccc(F)cc4)nn4cc(C(N)=O)ccc34)n2)CC1 [GW622475],94.2%
16,NC(=O)c1ccc(-c2cc3ncnc(SCC(=O)O)c3s2)cc1,42%
17,C[C@@H](Oc1cc(-n2cnc3ccc(-c4ccncc4)cc32)sc1C(N)=O)c1ccccc1Cl [GSK483724],95.1%
18,CCNCC(Cc1ccccc1)NC(=O)c1cc(Br)c(-c2ccnc3[nH]ccc23)s1.Cl.Cl (centres unmarked) [GSK1383280],0%
